What was measured:
Test in all cases: DAPPL (digital affinity profiling via proximity ligation, sequencing); 10 mM Tris-HCl pH 7.5, 50 mM NaCl, 1 mM DTT, 4% glycerol, room temperature, 30 min; GST-TFs on glutathione beads, 16-mer random dsDNA library, 0.1% formaldehyde crosslink after washing; high values mean tight binding
[1] = target: T1, FLI1 (Homo sapiens, UniProt Q01543 1-452); conditions: protein: recombinant; tags: N-terminal GST; dsDNA, one strand shown
T1 sequence: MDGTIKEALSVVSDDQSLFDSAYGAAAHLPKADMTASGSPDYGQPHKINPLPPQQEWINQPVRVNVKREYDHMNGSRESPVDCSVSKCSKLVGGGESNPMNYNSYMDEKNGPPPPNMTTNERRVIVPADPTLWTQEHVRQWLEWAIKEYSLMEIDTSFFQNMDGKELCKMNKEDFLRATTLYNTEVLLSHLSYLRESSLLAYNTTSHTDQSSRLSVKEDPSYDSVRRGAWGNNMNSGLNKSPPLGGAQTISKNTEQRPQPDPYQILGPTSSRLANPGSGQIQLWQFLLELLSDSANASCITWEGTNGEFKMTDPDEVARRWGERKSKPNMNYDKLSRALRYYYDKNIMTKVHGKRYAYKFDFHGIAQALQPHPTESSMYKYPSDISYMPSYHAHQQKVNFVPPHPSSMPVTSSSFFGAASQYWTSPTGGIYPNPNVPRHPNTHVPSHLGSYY
In short: (§1)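 A tag-only sample was pooled with DNA-barcoded human transcription factors that had been expressed in yeast as GST fusions and captured on glutathione beads. The pools were incubated for 30 min at room temperature with 200 nmole of a random double-stranded 16-mer DNA library in Tris/NaCl/DTT/glycerol buffer, then washed, crosslinked with 0.1% formaldehyde, proximity-ligated (BsaI/T4 ligase, 1 h, 37 °C), PCR-amplified and sequenced on an Illumina NextSeq500. Binding signal is each hexamer's read frequency for a factor divided by its frequency for the tag-only sample.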

[2] = target: T2, ELK1 (Homo sapiens, UniProt P19419 1-428); conditions: protein: recombinant; tags: N-terminal GST; dsDNA, one strand shown
T2 sequence: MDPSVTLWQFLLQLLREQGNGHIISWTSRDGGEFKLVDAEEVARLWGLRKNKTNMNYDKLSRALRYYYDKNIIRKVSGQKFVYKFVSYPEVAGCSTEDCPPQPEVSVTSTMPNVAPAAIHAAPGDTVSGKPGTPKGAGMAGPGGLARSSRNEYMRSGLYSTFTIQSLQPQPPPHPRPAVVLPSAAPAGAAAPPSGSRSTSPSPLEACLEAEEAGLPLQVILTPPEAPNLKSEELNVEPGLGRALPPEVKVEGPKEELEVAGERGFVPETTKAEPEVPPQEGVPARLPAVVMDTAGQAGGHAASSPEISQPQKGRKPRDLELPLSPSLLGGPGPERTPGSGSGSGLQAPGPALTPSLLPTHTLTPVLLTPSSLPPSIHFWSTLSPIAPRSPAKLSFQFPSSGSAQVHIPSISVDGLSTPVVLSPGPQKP
In short: as §1

[3] = target: T3, GABPA (Homo sapiens, UniProt Q06546 1-454); conditions: protein: recombinant; tags: N-terminal GST; dsDNA, one strand shown
T3 sequence: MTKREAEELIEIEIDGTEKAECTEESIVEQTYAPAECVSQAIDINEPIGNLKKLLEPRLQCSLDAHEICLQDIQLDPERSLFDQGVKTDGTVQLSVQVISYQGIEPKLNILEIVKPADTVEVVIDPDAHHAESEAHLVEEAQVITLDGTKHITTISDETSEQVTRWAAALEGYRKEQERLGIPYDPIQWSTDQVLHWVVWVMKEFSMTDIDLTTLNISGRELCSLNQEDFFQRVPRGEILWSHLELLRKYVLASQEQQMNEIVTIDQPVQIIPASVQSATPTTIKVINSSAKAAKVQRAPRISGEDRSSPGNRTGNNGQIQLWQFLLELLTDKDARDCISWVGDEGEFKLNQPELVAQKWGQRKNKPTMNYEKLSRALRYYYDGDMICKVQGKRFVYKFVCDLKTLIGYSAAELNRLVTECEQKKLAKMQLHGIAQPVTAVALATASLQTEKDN
In short: as §1

[4] = target: T4, ERG (Homo sapiens, UniProt P11308 1-479); conditions: protein: recombinant; tags: N-terminal GST; dsDNA, one strand shown
T4 sequence: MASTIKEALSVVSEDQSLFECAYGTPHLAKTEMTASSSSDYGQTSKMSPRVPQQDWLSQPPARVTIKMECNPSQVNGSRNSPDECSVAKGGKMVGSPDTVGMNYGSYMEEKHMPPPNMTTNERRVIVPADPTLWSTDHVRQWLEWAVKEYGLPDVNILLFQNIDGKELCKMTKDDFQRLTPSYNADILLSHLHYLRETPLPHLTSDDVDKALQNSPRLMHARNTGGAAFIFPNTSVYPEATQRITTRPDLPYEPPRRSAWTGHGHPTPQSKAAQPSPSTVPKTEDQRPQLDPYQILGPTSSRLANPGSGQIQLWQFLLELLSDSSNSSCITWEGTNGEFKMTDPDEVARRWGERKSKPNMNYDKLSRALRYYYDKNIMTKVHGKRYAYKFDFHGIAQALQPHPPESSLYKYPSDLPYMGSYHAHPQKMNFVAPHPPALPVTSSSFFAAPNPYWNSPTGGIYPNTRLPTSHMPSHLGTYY
In short: as §1

[5] = target: ELF1 (Homo sapiens, UniProt P32519 1-619); conditions: protein: recombinant; tags: N-terminal GST; dsDNA, one strand shown
ELF1, sequence (P32519 whole entry): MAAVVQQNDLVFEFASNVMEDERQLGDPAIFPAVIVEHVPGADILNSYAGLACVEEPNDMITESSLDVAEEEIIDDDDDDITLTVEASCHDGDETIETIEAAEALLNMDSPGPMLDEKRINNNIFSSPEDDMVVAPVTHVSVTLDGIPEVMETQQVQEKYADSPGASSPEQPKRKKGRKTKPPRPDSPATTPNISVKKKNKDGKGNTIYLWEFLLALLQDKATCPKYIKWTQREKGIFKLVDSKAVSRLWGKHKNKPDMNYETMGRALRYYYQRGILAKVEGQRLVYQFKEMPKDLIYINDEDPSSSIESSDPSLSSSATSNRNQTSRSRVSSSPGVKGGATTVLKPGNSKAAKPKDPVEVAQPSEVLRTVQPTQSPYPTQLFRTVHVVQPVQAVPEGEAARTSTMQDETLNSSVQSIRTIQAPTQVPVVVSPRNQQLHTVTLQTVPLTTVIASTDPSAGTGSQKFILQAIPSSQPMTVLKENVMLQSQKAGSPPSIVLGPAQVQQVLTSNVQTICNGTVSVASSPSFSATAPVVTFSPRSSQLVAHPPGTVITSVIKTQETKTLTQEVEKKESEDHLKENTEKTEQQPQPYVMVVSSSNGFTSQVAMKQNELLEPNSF
In short: as §1

[6] = target: T5, EHF (Homo sapiens, UniProt Q9NZC4 1-300); conditions: protein: recombinant; tags: N-terminal GST; dsDNA, one strand shown
T5 sequence: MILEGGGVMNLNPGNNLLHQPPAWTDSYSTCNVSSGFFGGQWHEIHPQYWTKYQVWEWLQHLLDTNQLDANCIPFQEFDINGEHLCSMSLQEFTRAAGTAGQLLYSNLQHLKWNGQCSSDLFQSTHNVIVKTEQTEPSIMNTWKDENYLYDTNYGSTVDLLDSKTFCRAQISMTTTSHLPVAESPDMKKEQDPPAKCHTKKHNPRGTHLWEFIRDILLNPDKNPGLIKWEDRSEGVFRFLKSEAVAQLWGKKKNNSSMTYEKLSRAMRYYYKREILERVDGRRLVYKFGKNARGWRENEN
In short: as §1

[7] = target: SPI1 (Homo sapiens, UniProt P17947 1-270); conditions: protein: recombinant; tags: N-terminal GST; dsDNA, one strand shown
In short: as §1

[8] = target: SPIB (Homo sapiens, UniProt Q01892 1-262); conditions: protein: recombinant; tags: N-terminal GST; dsDNA, one strand shown
SPIB, sequence (Q01892 whole entry): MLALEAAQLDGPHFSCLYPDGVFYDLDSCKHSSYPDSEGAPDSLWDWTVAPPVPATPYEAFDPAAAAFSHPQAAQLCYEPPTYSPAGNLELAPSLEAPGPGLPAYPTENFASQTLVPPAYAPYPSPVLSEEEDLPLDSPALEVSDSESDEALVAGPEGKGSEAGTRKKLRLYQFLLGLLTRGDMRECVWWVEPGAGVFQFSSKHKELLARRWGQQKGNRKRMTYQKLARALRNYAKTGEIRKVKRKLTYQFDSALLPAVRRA
In short: as §1

[9] = target: T6, ELK3 (Homo sapiens, UniProt P41970 1-407); conditions: protein: recombinant; tags: N-terminal GST; dsDNA, one strand shown
T6 sequence: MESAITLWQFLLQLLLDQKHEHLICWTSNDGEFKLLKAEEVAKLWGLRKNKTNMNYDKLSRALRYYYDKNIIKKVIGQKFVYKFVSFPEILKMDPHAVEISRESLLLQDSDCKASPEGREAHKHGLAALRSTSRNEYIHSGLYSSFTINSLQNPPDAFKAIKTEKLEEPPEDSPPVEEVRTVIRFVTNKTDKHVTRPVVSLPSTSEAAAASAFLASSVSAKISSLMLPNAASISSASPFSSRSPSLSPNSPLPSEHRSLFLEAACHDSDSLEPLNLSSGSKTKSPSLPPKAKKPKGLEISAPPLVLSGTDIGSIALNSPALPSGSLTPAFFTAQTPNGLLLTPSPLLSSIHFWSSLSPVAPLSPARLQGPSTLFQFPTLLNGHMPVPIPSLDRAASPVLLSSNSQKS
In short: as §1

[10] = target: T7, FEV (Homo sapiens, UniProt Q99581 1-238); conditions: protein: recombinant; tags: N-terminal GST; dsDNA, one strand shown
T7 sequence: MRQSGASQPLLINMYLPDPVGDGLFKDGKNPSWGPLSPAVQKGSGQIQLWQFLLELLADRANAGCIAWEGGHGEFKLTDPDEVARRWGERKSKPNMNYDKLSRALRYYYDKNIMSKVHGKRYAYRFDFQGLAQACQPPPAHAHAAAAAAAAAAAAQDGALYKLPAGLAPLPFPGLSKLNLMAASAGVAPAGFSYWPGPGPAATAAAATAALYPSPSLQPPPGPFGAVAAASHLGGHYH
In short: as §1

[11] = target: ETV5 (Homo sapiens, UniProt P41161 1-510); conditions: protein: recombinant; tags: N-terminal GST; dsDNA, one strand shown
ETV5, sequence (P41161 whole entry): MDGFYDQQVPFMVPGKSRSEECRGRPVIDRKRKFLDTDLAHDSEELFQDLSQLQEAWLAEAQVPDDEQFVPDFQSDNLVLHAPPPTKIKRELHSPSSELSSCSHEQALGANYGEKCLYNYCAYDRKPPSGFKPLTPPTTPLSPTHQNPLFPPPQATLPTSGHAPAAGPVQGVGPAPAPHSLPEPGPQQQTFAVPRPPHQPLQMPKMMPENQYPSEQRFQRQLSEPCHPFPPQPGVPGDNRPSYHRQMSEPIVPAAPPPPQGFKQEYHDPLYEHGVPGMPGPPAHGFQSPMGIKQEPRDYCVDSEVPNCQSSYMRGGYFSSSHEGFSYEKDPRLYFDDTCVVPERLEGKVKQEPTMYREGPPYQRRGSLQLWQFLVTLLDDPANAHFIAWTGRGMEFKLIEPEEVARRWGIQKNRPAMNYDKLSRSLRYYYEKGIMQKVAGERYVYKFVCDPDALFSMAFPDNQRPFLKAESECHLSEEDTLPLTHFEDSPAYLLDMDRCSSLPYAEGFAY
In short: as §1

[12] = target: HSF1 (Homo sapiens, UniProt Q00613 1-529); conditions: protein: recombinant; tags: N-terminal GST; chain copies: 3; dsDNA, one strand shown
HSF1, sequence (Q00613 whole entry): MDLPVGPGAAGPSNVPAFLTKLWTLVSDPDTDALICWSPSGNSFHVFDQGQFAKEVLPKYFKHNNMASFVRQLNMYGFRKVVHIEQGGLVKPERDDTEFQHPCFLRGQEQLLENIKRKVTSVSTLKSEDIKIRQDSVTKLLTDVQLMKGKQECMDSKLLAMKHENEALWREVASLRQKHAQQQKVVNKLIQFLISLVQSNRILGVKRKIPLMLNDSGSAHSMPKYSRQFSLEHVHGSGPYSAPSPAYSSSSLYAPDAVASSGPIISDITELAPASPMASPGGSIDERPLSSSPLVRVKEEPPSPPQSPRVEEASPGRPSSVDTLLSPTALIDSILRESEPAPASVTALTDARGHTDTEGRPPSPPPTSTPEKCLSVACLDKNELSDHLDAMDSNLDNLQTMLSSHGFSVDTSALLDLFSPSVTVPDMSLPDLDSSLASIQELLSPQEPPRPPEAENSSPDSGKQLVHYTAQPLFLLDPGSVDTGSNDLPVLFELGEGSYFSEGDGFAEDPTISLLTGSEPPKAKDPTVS
In short: as §1

[13] = target: T8, SPIC (Homo sapiens, UniProt Q8N5J4 1-248); conditions: protein: recombinant; tags: N-terminal GST; dsDNA, one strand shown
T8 sequence: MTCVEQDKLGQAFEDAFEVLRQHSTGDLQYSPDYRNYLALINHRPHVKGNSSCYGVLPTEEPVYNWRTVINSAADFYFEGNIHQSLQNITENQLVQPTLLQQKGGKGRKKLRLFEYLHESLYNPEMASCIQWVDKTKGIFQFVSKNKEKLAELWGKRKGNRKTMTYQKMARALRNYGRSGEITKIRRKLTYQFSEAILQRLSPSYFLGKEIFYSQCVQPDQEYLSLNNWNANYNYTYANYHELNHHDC
In short: as §1

[14] = target: ELF4 (Homo sapiens, UniProt Q99607 1-663); conditions: protein: recombinant; tags: N-terminal GST; dsDNA, one strand shown
ELF4, sequence (Q99607 whole entry): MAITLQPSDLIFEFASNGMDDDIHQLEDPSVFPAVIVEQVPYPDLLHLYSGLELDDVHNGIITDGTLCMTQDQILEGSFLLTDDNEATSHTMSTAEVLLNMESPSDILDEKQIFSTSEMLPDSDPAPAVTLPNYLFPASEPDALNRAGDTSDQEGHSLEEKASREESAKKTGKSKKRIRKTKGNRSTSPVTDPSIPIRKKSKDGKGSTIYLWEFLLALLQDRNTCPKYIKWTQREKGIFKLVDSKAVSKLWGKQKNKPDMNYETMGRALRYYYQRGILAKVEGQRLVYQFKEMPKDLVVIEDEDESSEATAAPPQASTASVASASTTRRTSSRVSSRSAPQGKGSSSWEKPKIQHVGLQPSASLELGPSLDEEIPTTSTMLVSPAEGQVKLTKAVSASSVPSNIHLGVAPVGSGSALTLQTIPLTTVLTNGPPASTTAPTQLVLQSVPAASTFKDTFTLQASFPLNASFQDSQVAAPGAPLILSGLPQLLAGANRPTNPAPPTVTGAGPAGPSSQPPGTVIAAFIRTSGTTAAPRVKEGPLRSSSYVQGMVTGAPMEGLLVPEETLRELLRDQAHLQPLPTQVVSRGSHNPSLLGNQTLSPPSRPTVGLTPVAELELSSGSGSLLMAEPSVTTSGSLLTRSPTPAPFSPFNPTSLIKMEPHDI
In short: as §1

[15] = target: T9, ELK4 (Homo sapiens, UniProt P28324-2 1-405); conditions: protein: recombinant; tags: N-terminal GST; dsDNA, one strand shown
T9 sequence: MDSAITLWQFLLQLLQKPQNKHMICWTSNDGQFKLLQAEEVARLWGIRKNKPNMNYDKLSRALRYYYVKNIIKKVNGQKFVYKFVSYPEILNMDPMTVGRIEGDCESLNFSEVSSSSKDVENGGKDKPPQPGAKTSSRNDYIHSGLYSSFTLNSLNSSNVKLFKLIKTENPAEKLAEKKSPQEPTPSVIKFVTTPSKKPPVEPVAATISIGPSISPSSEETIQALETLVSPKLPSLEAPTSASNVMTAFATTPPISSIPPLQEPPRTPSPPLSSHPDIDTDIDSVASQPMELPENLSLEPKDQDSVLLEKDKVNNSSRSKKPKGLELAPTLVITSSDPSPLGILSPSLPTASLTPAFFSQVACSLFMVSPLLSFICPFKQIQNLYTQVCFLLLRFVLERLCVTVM
In short: as §1

[16] = target: T10, ETV2 (Homo sapiens, UniProt O00321 1-342); conditions: protein: recombinant; tags: N-terminal GST; dsDNA, one strand shown
T10 sequence: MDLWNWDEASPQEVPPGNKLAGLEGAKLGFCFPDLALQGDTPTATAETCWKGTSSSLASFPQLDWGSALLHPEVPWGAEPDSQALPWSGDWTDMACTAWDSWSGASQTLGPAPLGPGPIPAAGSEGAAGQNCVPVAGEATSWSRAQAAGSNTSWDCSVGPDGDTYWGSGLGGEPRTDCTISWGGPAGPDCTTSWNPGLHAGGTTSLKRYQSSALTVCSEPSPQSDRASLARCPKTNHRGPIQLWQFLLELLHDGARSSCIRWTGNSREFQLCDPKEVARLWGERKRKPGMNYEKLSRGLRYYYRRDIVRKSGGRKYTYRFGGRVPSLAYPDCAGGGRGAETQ
In short: as §1

[17] = target: T11, ELF3 (Homo sapiens, UniProt P78545 1-371); conditions: protein: recombinant; tags: N-terminal GST; dsDNA, one strand shown
T11 sequence: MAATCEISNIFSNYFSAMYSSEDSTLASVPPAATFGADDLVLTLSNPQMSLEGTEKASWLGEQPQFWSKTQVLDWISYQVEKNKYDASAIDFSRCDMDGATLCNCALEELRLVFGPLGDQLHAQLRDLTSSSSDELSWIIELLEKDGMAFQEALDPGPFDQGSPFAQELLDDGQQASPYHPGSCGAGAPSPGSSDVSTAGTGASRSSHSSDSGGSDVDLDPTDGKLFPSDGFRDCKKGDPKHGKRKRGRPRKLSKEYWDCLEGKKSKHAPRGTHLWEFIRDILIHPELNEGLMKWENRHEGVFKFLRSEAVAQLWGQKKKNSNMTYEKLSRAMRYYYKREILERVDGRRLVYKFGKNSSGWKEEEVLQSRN
In short: as §1

[18] = target: CRX (Homo sapiens, UniProt O43186 1-299); conditions: protein: recombinant; tags: N-terminal GST; dsDNA, one strand shown
CRX, sequence (O43186 whole entry): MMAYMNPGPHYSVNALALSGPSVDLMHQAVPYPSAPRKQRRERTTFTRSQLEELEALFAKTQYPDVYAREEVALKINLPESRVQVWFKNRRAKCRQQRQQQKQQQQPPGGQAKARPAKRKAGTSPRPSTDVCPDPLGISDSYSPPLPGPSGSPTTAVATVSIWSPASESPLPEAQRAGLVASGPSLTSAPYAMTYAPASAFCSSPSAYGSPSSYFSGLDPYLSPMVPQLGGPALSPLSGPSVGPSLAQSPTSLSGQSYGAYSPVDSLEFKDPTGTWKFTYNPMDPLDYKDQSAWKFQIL
In short: as §1

[19] = target: ETV1 (Homo sapiens, UniProt P50549 1-477); conditions: protein: recombinant; tags: N-terminal GST; dsDNA, one strand shown
ETV1, sequence (P50549 whole entry): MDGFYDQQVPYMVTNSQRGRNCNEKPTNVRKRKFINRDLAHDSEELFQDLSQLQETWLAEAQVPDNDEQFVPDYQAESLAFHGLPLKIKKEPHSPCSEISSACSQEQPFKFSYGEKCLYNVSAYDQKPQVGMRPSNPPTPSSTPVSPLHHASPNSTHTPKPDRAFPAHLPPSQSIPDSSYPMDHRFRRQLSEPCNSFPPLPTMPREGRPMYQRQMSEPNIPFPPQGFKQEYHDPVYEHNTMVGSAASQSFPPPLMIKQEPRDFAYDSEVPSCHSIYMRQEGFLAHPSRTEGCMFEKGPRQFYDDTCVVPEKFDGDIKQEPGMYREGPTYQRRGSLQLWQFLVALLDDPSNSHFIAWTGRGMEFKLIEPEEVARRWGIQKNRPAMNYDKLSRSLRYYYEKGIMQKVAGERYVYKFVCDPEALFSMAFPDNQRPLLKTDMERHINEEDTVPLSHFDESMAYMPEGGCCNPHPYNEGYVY
In short: as §1

Sequence: CTCGAC
- binding signal [1]: 1.49 fold enrichment (6-mer frequency, TF over GST control)
- binding signal [2]: 1.47 fold enrichment (6-mer frequency, TF over GST control)
- binding signal [3]: 1.53 fold enrichment (6-mer frequency, TF over GST control)
- binding signal [4]: 1.47 fold enrichment (6-mer frequency, TF over GST control)
- binding signal [5]: 1.53 fold enrichment (6-mer frequency, TF over GST control)
- binding signal [6]: 1.46 fold enrichment (6-mer frequency, TF over GST control)
- binding signal [7]: 1.34 fold enrichment (6-mer frequency, TF over GST control)
- binding signal [8]: 1.33 fold enrichment (6-mer frequency, TF over GST control)
- binding signal [9]: 1.36 fold enrichment (6-mer frequency, TF over GST control)
- binding signal [10]: 1.41 fold enrichment (6-mer frequency, TF over GST control)
- binding signal [11]: 1.47 fold enrichment (6-mer frequency, TF over GST control)
- binding signal [12]: 1.77 fold enrichment (6-mer frequency, TF over GST control)
- binding signal [13]: 1.58 fold enrichment (6-mer frequency, TF over GST control)
- binding signal [14]: 1.58 fold enrichment (6-mer frequency, TF over GST control)
- binding signal [15]: 1.49 fold enrichment (6-mer frequency, TF over GST control)
- binding signal [16]: 1.39 fold enrichment (6-mer frequency, TF over GST control)
- binding signal [17]: 1.31 fold enrichment (6-mer frequency, TF over GST control)
- binding signal [18]: 1.32 fold enrichment (6-mer frequency, TF over GST control)
- binding signal [19]: 1.58 fold enrichment (6-mer frequency, TF over GST control)
